Assay results: the supplement of paper PMC6555819

How the values were obtained:
Experiment in all cases: PBM binding z-score (relative to random genomic background probes); higher = stronger binding; sequences stand for … in GC…GCGATTGACAGCGTAGAATGAAGG
[1] = test system: RARb homodimer (NR concentration 270 nM)
Procedure, shortened: (§1)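 Custom Agilent 4×180K protein-binding microarrays carried double-stranded probes, each with a 34-nt variable region. These regions held direct-repeat seeds, single-nucleotide variants, half-site ablations and random human genomic background sequences. Ligand-free nuclear receptor dimers were incubated on the arrays for 1 h, antibodies against each partner (one per run) detected binding, and scanned fluorescence was regression-normalized. Binding z-scores take the random background probes as reference.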

[2] = test system: RARg:RXRa (NR concentration 270 nM, RXRa partner concentration 90 nM)
Procedure, shortened: as §1

[3] = test system: RARg homodimer (NR concentration 270 nM)
Procedure, shortened: as §1

[4] = test system: RXRa DBDmut IVT, anti-RXR (DBD mutation: RXRa K156A/R161A, NR concentration 90 nM)
Procedure, shortened: as §1

[5] = test system: RXRa homodimer (NR concentration 180 nM)
Procedure, shortened: as §1

[6] = test system: THRa:RXRa (NR concentration 90 nM, RXRa partner concentration 90 nM)
Procedure, shortened: as §1

[7] = test system: THRa homodimer (NR concentration 90 nM)
Procedure, shortened: as §1

[8] = test system: VDR homodimer (NR concentration 270 nM)
Procedure, shortened: as §1

Sequence	PBM binding z-score [1]	PBM binding z-score [2]	PBM binding z-score [3]	PBM binding z-score [4]	PBM binding z-score [5]	PBM binding z-score [6]	PBM binding z-score [7]	PBM binding z-score [8]
ACTATTAGTTGAGACGAGGGCAGCCGATAGGTTG	0.756	0.374	0.715	0.298	0.449	2.02	0.0606	0.189
CGAACTAGGTCAGAACAGGACAGTGAGGGATGAT	2.12	2.44	3.18	0.709	1.47	3.57	0.102	-0.141
CGGACTAGGTCAGAACAGGACAGTGAAGGATGAT	1.79	2.4	2.97	0.496	1.15	3.38	0.402	-0.0539
ATACCAAGGTGATCGTGAGGTCGTTGTTACTAAC	1.7	1.78	0.637	0.951	1.21	3.27	2.64	3.22
ATCTCTAAGTAAGACTCAGTTCAGTGAAGAACGC	0.513	0.345	0.42	0.804	-0.0426	0.401	0.351	1.57
AGAATGAGGTTTTTAAGATCAGGGAATTGCGGTC	-0.159	-0.0419	-0.355	0.351	0.0313	0.216	-0.0732	-0.068
AGAACAAGGGCACGCTGAGTTGATAGCAGAGTAG	1.11	1.6	1.99	1.22	0.942	1.28	-0.108	1.07
TCTAGCACGCCAGAGGGTCACTCAAGAGGTACGG	2.3	2.29	1.68	0.0776	2.41	1.48	-0.414	0.501
AGAATGAGGTTATTAAGAGCAGGGAATTGCGGTC	1.16	1.1	0.698	2.01	1.48	2.14	0.798	1.21
CAGCCTGGGTCAGGGCCAGTATAGGAGGAACGTT	2.07	2.63	2.76	-1.29	1.51	1.09	-0.124	-0.545
CGAACTAGGTCAAGGACAGTGAGTCTCCGCACGC	3	3.43	4.13	1.02	2.28	3.1	1.85	0.408
ATACCAAGGTAATCGTGAGGTCGTTGATACTAAC	1.44	1.55	0.586	0.482	1.2	3.27	2.64	3.08
CCTTACGGGTCACTCCAGGTTATCGCATCGGAGT	3.25	4.44	4.23	1.07	4.36	5.13	0.863	1.57
CCAGACATGTGAAAGGTAACTCAGTCTGGTACGC	0.0662	0.308	0.362	0.289	0.767	0.162	-0.146	0.204
CGTCCAAGGTCATCAGGTCAGTGAAAGCGACGTG	5.08	6.56	6.99	4.23	6.63	4.34	3.86	3.8
GCTAGTTGGTCAGTAATAGGTCACACACCGGTCG	3.86	3.12	2.58	0.228	2.43	2.06	0.841	0.317
TCAGACAGGTGCAGGTAACTCAGGTACGCAGTCG	-0.182	-0.0126	-0.0497	0.956	0.745	0.824	0.0725	0.478
CGTCCAAGGTCATAGGAGGGCAGTGAAGACAGAT	4.01	5.77	5.89	3.81	5.44	4.83	2.17	3.3
TATACAGGGACAAAGGCCAGAGTACGAATGTCGA	1.4	1.29	1.58	-0.217	0.385	0.949	-0.0231	0.738

Sequence	PBM binding z-score [1]	PBM binding z-score [2]	PBM binding z-score [3]	PBM binding z-score [4]	PBM binding z-score [5]	PBM binding z-score [6]	PBM binding z-score [7]	PBM binding z-score [8]
CGTCAAAGTTAAACTAAGGTAACGTAAAGCACGC	0.585	0.536	0.659	0.0253	0.521	4.04	1.78	0.399
CCTAGCAGGCGAATCTGGGTCACTCAAGGCTTGA	1.53	0.494	0.428	0.0113	0.669	2.71	0.222	-0.316
CGAACTAGGCCAGAACAGGACAGTGAAGGATGAT	0.156	0.158	0.409	0.019	0.291	0.634	-0.576	-0.245
AGTCAAGGTTCACTAGGTAACGTAAGATTCAGCT	1.85	2.74	2.72	3.92	2.57	1.8	0.553	3.78
CAAACTAGGTCACGAAGGGTCAAAGTCGAATGAC	5.36	7.01	7.66	2.33	7.15	4.95	2	3.79
ACTAGCTGGTCAGCTGAGGTCACACACAATTCGG	4.27	4.27	4.18	0.848	4.03	5.12	4.71	3.25
TCTATTAGTAGAAGGGCAACCGACGAGTCCGTTT	0.923	0.406	0.636	1.23	0.785	-0.0492	-0.359	1.18
TGAATGATGTTAAAGATCAGGGAACGTGGCGTCG	-0.832	0.221	0.133	-0.892	0.495	-0.238	-0.77	-0.0105
CGGACTGGGGCAGAAAGGTTACCATACCATCCGG	2.51	1.79	1.69	-0.693	1.85	1.29	-0.00516	0.148
CCTAGCAGGCCAATCTGAGTCACTCAAGGCTTGA	-0.614	-0.539	-0.118	0.122	-0.769	-0.175	-0.499	-0.793
CCAGACAGGTTAAAGGTAACTCAGTCTGGTACGC	1.09	2.24	1.28	0.388	3.23	1.37	-0.0486	0.276
CCTACTGGGCCATCTGGTCATTGATATCAACGTT	0.54	0.0182	0.419	-0.267	-0.224	-0.171	0.0962	-0.0886
CAGACTAGGTCAAGGTCAAAGTCGGTTTGTGCCA	5.11	6.12	6.67	2.61	6.04	4.32	3.45	4.18
CCTACTGGGCCATTCAGAGGTCCTTGATCATATG	0.208	-0.0281	-0.184	-0.26	-0.29	-0.305	-0.128	-0.336
GCTGCTAGGTGAACTGATGGTCAGCTAAAGCTCG	0.715	0.956	0.47	-0.22	0.333	1.03	-0.574	-0.742
CCTACTGGGCCAAAGGTCATTGAATCCAATGCTC	4.89	5.95	4.83	1.05	6.52	3.56	0.752	2.23
CAAACTAGGTTACGAAAGGTCAAAGTCGAATGAC	5	6.3	5.88	1.6	6.62	4.48	1.51	2.58
CGTCCAAGTTCAAGGTAACGTAACAGAAAGCAGC	2.23	2.83	3.21	4.37	2.15	2.6	1.66	3.39
TATACAGGGTCAAAGGCAAGAGTACGAATGTCGA	3.28	5.58	5.01	3.09	6.4	3.48	1.05	3.39

Sequence	PBM binding z-score [1]	PBM binding z-score [2]	PBM binding z-score [3]	PBM binding z-score [4]	PBM binding z-score [5]	PBM binding z-score [6]	PBM binding z-score [7]	PBM binding z-score [8]
CCTACTCGGCCATTCAGAGGTCATTGATCATATG	4.19	4.17	3.64	2	3.59	3.32	1.99	4.02
ACTAGCAGGCCAAGTTTGGGTGACTCAAACAAAG	0.251	0.0882	-0.216	-0.308	-0.222	0.796	-0.161	-0.571
ATCTATAGGTAAAGTTCAGTGAAAGATCGATAGA	2.35	2.02	2.38	1.21	1.51	0.707	-0.456	1.95
CTCGAAAGGTCGTGCCCAGGTGAGTATACCAAAC	2.89	5.31	3.78	1.72	5.09	3.87	0.947	1.31
CCTACTGGGCCAATGGTCATTGATTCCAATGCTC	0.0691	-0.0352	0.182	-0.608	-0.164	-0.527	-0.561	-0.711
GCGACTGGGCCAAAGCAGGTTACCATAAGGTTGG	0.333	-0.0916	-0.132	-0.818	-0.0243	1.82	-0.598	-0.503
TAGACTAGGTCAGATCGGGCCAGTATACGCTATA	1.99	2.46	3.56	-0.416	1.24	3.92	-0.175	-0.33
AGAATGAGGTTATTAAGATCACGGAATTGCGGTC	0.99	1.37	1.01	2.19	2.01	2.42	0.72	1.73
CAGCCTAGGTCGGGGCCAGTATAGGAGGAACGTT	0.941	0.359	0.842	-0.52	-0.0745	0.171	-0.524	-0.348
GGAACGAGGGCAAAGTCGATAGCATCTGTCGACG	0.649	0.932	0.988	2.53	0.723	0.62	-0.445	1.19
GCTAGTTGGTCAGTAAAAGGTCTCACACCGGTCG	1.45	0.572	0.449	-0.133	0.172	0.0932	0.0808	-0.174
TCAGACAGGTGAAGGAAACTCAGGTACGCAGTCG	0.458	0.429	0.359	1.34	0.487	0.592	0.421	0.426
TAGCCTAGGTCATTGGGCCCGTATAGTACGCATC	2.73	3.69	4.06	1.8	2.68	3.01	1.43	0.994
TATACAGGGTCAAAGGCCAGAGTTCGAATGTCGA	3.91	5.81	5.41	3.27	7.53	3.61	1.03	4.77
CCGACTGGGGCAAGATTACCATAACGCACAGCCA	0.349	0.185	0.477	-0.0134	0.0853	-0.474	-0.565	-0.566
TCATATAGGTAAAGGTGAGAGTCGAACGATATGA	1.28	1.29	1.33	0.713	1.64	0.888	-0.508	-0.128
GGAACGAGGGCAAGTTCATAGCAGAGTTTGATGG	2.84	2.99	3.16	3.64	2.16	2.35	0.375	5.08
TCTCGGACGACACGAAGGTCAGAGCTTTCCAGAG	3.12	2.49	2.65	0.495	2	1.53	0.0855	0.189
